Experimental data reported in PubChem BioAssay (EPA / NIEHS).
Results filed as inconclusive are left out. The source made the active and inactive calls. How the source made its calls: active means hit-call score of the fitted dose curve at least 0.9, where 1 is the maximum; inconclusive means response in the unintended direction; inactive means score below 0.9.

Experiment: TOX21_TR_RXR_BLA_Antagonist_Followup_viability: Viability Assessment in the Tox21 Thyroid Hormone Receptor beta Retinoid X Receptor alpha (RXRa) Antagonism Beta-lactamase (BLA) Follow-Up Assay (AID 2283979)
Source text: GeneBLAzer RXRa-UAS-bla HEK293T assay (RXRa-bla) (ThermoFisherScientific Catalog No. K1697) was run in qHTS 1536 well format as a secondary assay for specificity of response in the TOX21_TR_GH3_LUC_Agonist assay.TOX21_TR_RXR_BLA_Antagonist_Followup_viability is a component of the TOX21_TR_RXR_BLA_Antagonist_Followup assay. This component measures cell viability using the CellTiter-Glo Luciferase-coupled ATP quantitation.The assay component endpoint TOX21_TR_RXR_BLA_Antagonist_Followup_viability was analyzed with bidirectional fitting relation to DMSO as the negative control and baseline of activity. Using a type of viability reporter, loss-of-signal activity can be used to understand changes in viability. To generalize the intended target to other relatable targets, this assay endpoint is annotated to cell cycle, where the subfamily is cytotoxicity.
Cell Media Required: Growth (90% DMEM/F-12, 10% Fetal Bovine Calf Serum, 100U/ml Penicillin, 100 ug/ml Streptomycin), Assay (10ng/mL sodium selenite, 10 ug/mL humanapo-transferrin, 10 uM ethanolamine, 10 ug/mL insulin, 500 ug/mL bovine serum albumin (BSA))Assay Protocol: RXRa-bla cells were seeded at 2,500/well in 6 uL of the assay medium containing phenol red-free DMEM with 2% charcoal-stripped FBS in 1,536-well black-wall/clear-bottom plates (Greiner Bio-One North America) usinga Multidrop Combi dispenser. After5-h incubation at 37C/5% CO2 for cell attachment, 23 nL of follow-up compounds dissolved in DMSO, 11 concentrations in triplicate, and the positive control (9-cis retinoic acid) were transferred to the assay plates using a Pintool station. The assay plates were incubated at 37C/5% CO2 for 16h. One microliter of LiveBLAzer FRET-B/GCCF4-AM substrate (Life Technologies) was added to each well using an FRD. After 2-h incubation at room temperature, the fluorescence intensity was measured using an Envision plate reader (Perkin Elmer). Data were expressed as the ratio of 460:530 nm.

Structure (SMILES)	outcome	AC50
CC1(C)N=C(N)N=C(N)N1c1ccc(Cl)cc1	inactive	–
Cc1oc(C)c(C(=O)Nc2ccccc2)c1C	inactive	–
Nc1c2ccccc2nc2ccccc12	–	10.6 µM (active)
O=C1C(=O)c2ncccc2-c2cccnc21	inactive	–
CO[C@H]1C[C@@H]2CC[C@@H](C)[C@@](O)(O2)C(=O)C(=O)N2CCCC[C@H]2C(=O)O[C@H]([C@H](C)C[C@@H]2CC[C@@H](OCCO)[C@H](OC)C2)CC(=O)[C@H](C)/C=C(\C)[C@@H](O)[C@@H](OC)C(=O)[C@H](C)C[C@H](C)\C=C/C=C/C=C/1C	inactive	–
Oc1ccc(OCc2ccccc2)cc1	inactive	–
CCc1cc(Cl)c(OC)c(C(=O)NC[C@@H]2CCCN2CC)c1O	inactive	–
CCCC(=O)O[C@]1(C(=O)CCl)[C@@H](C)C[C@H]2[C@@H]3CCC4=CC(=O)C=C[C@]4(C)[C@@]3(F)C(=O)C[C@@]21C	inactive	–
O=[Se](O)O	–	5.16 µM (active)
CC(=O)Nc1ccn(C2COC(COC(=O)c3ccccc3)O2)c(=O)n1 (stereo not given)	inactive	–
NC(N)=NCc1cccc(I)c1	inactive	–
CC(=O)[C@H]1CC[C@H]2[C@@H]3C=CC4=CC(=O)CC[C@@]4(C)[C@@H]3CC[C@]12C	inactive	–
CCC[C@@]1(CCc2ccccc2)CC(O)=C([C@H](CC)c2cccc(NS(=O)(=O)c3ccc(C(F)(F)F)cn3)c2)C(=O)O1	inactive	–
COC(=O)Nc1nc2ccc(Sc3ccccc3)cc2[nH]1	inactive	–
O=C(CCCCCCCCC#CI)Oc1ccccc1	inactive	–
Brc1cc(Oc2cc(Br)c(Br)c(Br)c2Br)c(Br)c(Br)c1Br	inactive	–
Cc1c(Nc2ncccc2C(=O)O)cccc1C(F)(F)F	inactive	–
Nc1ccc2cc3ccc(N)cc3nc2c1	inactive	–
COc1cc([C@@H]2c3cc4c(cc3[C@H](O)[C@H]3COC(=O)[C@H]23)OCO4)cc(OC)c1OC	inactive	–
CO[C@H]1C[C@@H]2CC[C@@H](C)[C@@](O)(O2)C(=O)C(=O)N2CCCC[C@H]2C(=O)O[C@H]([C@H](C)C[C@@H]2CC[C@@H](O)[C@H](OC)C2)CC(=O)[C@H](C)/C=C(\C)[C@@H](O)[C@@H](OC)C(=O)[C@H](C)C[C@H](C)\C=C/C=C/C=C/1C	inactive	–

Structure (SMILES)	outcome	AC50
O=C(CCCCCCC(=O)Nc1ccccc1)NO	inactive	–
C#CCC(Cc1cnc2nc(N)nc(N)c2n1)c1ccc(C(=O)N[C@@H](CCC(=O)O)C(=O)O)cc1 (stereo not given in full)	–	0.542 µM (active)
C[n+]1c2cc(N)ccc2cc2ccc(N)cc21 (tested in a mixture with another compound)	–	16.5 µM (active)
CC1(C)S[C@@H]2[C@H](NC(=O)C(N)c3ccccc3)C(=O)N2[C@H]1C(=O)OC1OC(=O)c2ccccc21 (stereo not given in full)	inactive	–
CCCOc1ccc2nc(NC(=O)OC)sc2c1	inactive	–
CO[C@H](C(=O)[C@@H](O)[C@@H](C)O)C1Cc2cc3cc(O[C@H]4C[C@@H](O[C@H]5C[C@@H](O)[C@H](O)[C@@H](C)O5)[C@@H](O)[C@@H](C)O4)c(C)c(O)c3c(O)c2C(=O)[C@H]1O[C@H]1C[C@@H](O[C@H]2C[C@@H](O[C@H]3C[C@](C)(O)[C@H](O)[C@@H](C)O3)[C@H](O)[C@@H](C)O2)[C@H](O)[C@@H](C)O1 (stereo not given in full)	–	1.35 µM (active)
COc1ccc2nc(NC(=O)Nc3ccccc3)sc2c1	inactive	–
CC(C)=CCC1=C(O)c2ccccc2C(=O)C1=O	inactive	–
CCCCCOc1ccc(C2SC(=O)NC2=O)cc1OCC (stereo not given)	inactive	–
CCCCCCNC(=O)n1cc(F)c(=O)[nH]c1=O	inactive	–
CC(C(=O)O)c1ccc(N2Cc3ccccc3C2=O)cc1 (stereo not given)	inactive	–
Cc1nc2ccccc2n1Cc1ccc(Cl)cc1	inactive	–
O=c1[nH]c(=O)n([C@H]2C[C@H](O)[C@@H](CO)O2)cc1F	inactive	–
CC[C@@]1(O)C[C@@H]2CN(CCc3c([nH]c4ccccc34)[C@@](C(=O)OC)(c3cc4c(cc3OC)N(C)[C@H]3[C@@](O)(C(=O)OC)[C@H](OC(C)=O)[C@]5(CC)C=CCN6CC[C@]43[C@@H]65)C2)C1	inactive	–
COc1ccc(/C=C/C(=O)Nc2ccccc2C(=O)O)cc1OC	inactive	–
Cc1cc(Nc2ccccc2C(=O)O)ccc1Cl	inactive	–
O=C(O)c1cccc(-c2noc(-c3ccccc3F)n2)c1	inactive	–
CC(C)n1c(/C=C/[C@@H](O)C[C@@H](O)CC(=O)O)c(-c2ccc(F)cc2)c2ccccc21	inactive	–
C[C@@H]1C[C@H]2[C@@H]3CCC4=CC(=O)C=C[C@]4(C)[C@@]3(Cl)[C@@H](O)C[C@]2(C)[C@@]1(OC(=O)c1ccco1)C(=O)CCl	inactive	–
Oc1c(I)cc(I)c2cccnc12	inactive	–
